Compounds with a hit are over-represented: about 9.3% of the library has one in this group of screens.
NPC1 prom act: activators of NPC1 promoter | Huh7 NPC1 promoter luciferase reporter, 24 h | Potency, µM (series often up to 9.22 µM), inactives show at the top dose activation, actives largely listed as activators | hit rate 2.4% among 320,000; further: % of control where 0% means no effect; nearly all actives have a fitted effect of over 60% in size
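Compounds in DMSO were transferred onto Huh7 NPC1-luciferase reporter cells pre-incubated 2 h; after 24 h at 37 °C, Amplite reagent was dispensed and luminescence recorded 10 min later.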
FLuc counter: inhibits or activates purified firefly luciferase, miR-21 counter-screen | P08659 | Potency, µM (titrated, usually from 57.5 µM), inactives show at the top dose activity change, negative = inhibition, most hits filed as inhibitors | AID 588342 | purified FLuc, Km substrates, luminescence inhibition | hit rate 6.9% among 360,000;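 further: plate controls were vehicle for no effect and reference inhibitor for full effect; nearly all actives have a fitted effect of over 55% in size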
Target sequence (P08659 whole entry, looked up): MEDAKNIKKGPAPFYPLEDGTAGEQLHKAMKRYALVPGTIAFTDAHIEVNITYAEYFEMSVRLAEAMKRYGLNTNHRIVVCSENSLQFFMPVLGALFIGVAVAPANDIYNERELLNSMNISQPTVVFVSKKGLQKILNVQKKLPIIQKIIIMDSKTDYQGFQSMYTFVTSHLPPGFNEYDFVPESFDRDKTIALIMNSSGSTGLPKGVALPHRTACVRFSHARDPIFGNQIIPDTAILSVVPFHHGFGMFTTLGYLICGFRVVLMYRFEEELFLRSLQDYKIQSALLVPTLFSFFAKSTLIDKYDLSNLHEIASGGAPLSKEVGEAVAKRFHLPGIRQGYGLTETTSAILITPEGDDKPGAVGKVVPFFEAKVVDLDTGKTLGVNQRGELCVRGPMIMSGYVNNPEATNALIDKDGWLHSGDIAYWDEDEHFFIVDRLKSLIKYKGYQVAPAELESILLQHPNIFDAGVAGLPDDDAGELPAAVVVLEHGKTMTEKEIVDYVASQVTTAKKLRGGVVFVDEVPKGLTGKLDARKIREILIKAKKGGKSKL
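Purified P. pyralis luciferase (10nM final) with 10uM D-luciferin and 10uM ATP (Km levels) in 50mM Tris acetate pH 7.5, 10mM Mg acetate, 0.01% Tween-20, 0.05% BSA; qHTS 6-point titration, ~60 µM downward; luminescence read.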
ELG1 genotoxic: inducers of genotoxicity in HEK293T ELG1-luciferase cells; HEK293T ELG1-luciferase reporter, luminescence, 16 h; Potency, µM (top dose mostly 46 µM), for inactives: at the highest dose activity change, positive = activation, usual class: activators; hit rate 1.3% among 330,000; AID 504466; further: % of control where 0% means no effect; nearly all actives have a fitted effect of over 60% in size
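HEK293T cells expressing luciferase-tagged ELG1 were exposed to compound or DMSO vehicle for 16 hr at 37 °C and 5% CO2. Luciferase activity was then measured with ONE-Glo after 30 min at room temperature.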
SMN2 splice up: SMN2 splice variant enhancement; hit rate 2.8% among 210,000; Potency, µM (doses to about 46.1 µM), for inactives: at the top dose activity change, positive = activation, usual class: activators; HEK293 SMN2-luciferase splicing reporter, luminescence, 30-36 h; AID 1458; further: % of control where 0% means no effect; nearly all actives have a fitted effect of over 55% in size
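HEK293 cells carry an SMN2 minigene-luciferase reporter in which exon 7 inclusion puts luciferase in frame. Cells were seeded at 2000 cells/well, attached for 10-12 hours, then exposed to compounds for 30-36 hours at 37C before ONE-Glo luminescence.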
ELG1 repair inh: blocks ELG1-dependent DNA repair in HEK293T cells; HEK293T ELG1-luciferase reporter, luminescence, 16 h; DNA damage induced by 5-fluorouridine; Potency, µM (highest dose often 46.1 µM), without a hit: at the highest dose activity change, negative = inhibition, actives largely listed as inhibitors; hit rate 2.3% among 330,000; further: on the % scale 0 is the no-effect control and ±100 the full control effect; nearly all actives have a fitted effect of over 55% in size
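Cells (2,000 per well) received 5-fluorouridine plus test compound or DMSO and were incubated 16 hr at 37 °C, 5% CO2. Luciferase activity was read by luminescence 30 min after ONE-Glo addition; signal suppression marked inhibition of damage-induced ELG1 function.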
Rab9 promoter act: Rab9 promoter activation | Potency, µM (titrated, usually from 9.22 µM), without a hit: at the top dose activation, negative = inhibition, actives largely listed as activators | Huh7 Rab9 promoter-luciferase reporter, luminescence, 24 h | hit rate 2.8% among 320,000 | AID 485297; further: % of control where 0% means no effect; nearly all actives have a fitted effect of over 60% in size
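Steps: seed 1500 Huh7 Rab9-luc cells per well, rest 2 h at 37 °C; add compound in DMSO; incubate 24 h; add luciferase reagent, 10 min ambient; read luminescence.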
An asterisk follows results filed as active; ? = inconclusive; . = no result given; [ ] = dose if it differs, or a comment. The call rests on the fitted dose curve; in most records, active means well fitted curve in the direction sought with a large enough effect; inconclusive means small, poorly fitted or top-dose-only effect, or another doubt; inactive means no such curve, though single readings can be large; an effect the other way counts as inactive or inconclusive. Potency means the concentration at half of the fitted maximal effect.

SMILES | NPC1 prom act | FLuc counter | ELG1 genotoxic | SMN2 splice up | ELG1 repair inh | Rab9 promoter act
COc1ccccc1N1CCN(C(=O)c2cc3c(C)nc4ccccc4c3o2)CC1 | -5.8% | 0.9% | -19.7% | . | 13µM* | -7.5%
Cc1ccc(C(=O)COC(=O)c2cc(Cl)ccc2O)cc1[N+](=O)[O-] | -3.5% | ? | -11.1% | . | -0.5% | -3.5%
CCOC(=O)c1cc2c(nc1N)CC(C)(C)OC2 | 0.4% | ? | 14.8% | -2.3% | ? | 11.4%
C/C(=N/OC(=O)C1CC12CCC2)c1ccc(Br)cc1 (centres undefined) | -0.6% | 6.75µM* | -3.8% | 14.8% | -1.4% | 1.9%
CCOC(=O)c1cnc2c(C)cc(C)cc2c1NCCc1ccc(OC)c(OC)c1 | . | -16.7% | . | -5.2% | . | .
COC(=O)c1nnn(-c2ccc(Br)cc2)c1C(=O)OC | . | -7.0% | . | -6.2% | . | .
COc1ccc(Cc2nc(-c3ccncc3)no2)cc1 | 2.3% | ? | 8.1% | . | ? | -14.3%
CCCC(=O)Oc1ccc(-c2nccc(C(OC)OC)n2)cc1 | 7.0% | 13.5µM* | 12.4% | -1.1% | ? | ?
CC(C)[C@H](N)c1nnc(SCc2ccc(Cl)cc2)o1 | -6.4% | -2.0% | -2.2% | -15.9% | -1.6% | -17.1%
COc1ccc(-c2cc(C(=O)NCc3ccco3)c3ccccc3n2)cc1 | 0.1% | 6.75µM* | -0.4% | . | ? | 10.9%
COC(=O)c1ccc(NC(=O)CSc2nnc(CNc3ccc(F)cc3)n2C)cc1 | -1.7% | -0.3%[2.3 µM] | 1.3% | 5.2% | -6.1% | -0.5%
COc1ccccc1NS(=O)(=O)c1cccc(NC(=O)c2nc3nc(C)cc(C)n3n2)c1 | -3.5% | 2.4% | 0.4% | 9.0% | ? | -2.6%
O=C1N=c2ccccc2=C1c1sc(Nc2cccc(O)c2)nc1O | 15.3% | 19µM* | 15.8% | . | 20.5% | 5.0%
O=C(c1ccco1)N1CCN(Cc2ccc(Br)cc2)CC1 | -0.9% | -0.7% | -6.4% | . | -9.1% | -4.5%[1.84 µM]
O=C(Cc1ccccc1)Nc1ccc(Cl)cn1 | -0.4% | -10.6% | ? | . | ? | 18.6%
O=C(CNC(=O)c1ccco1)NCC(=O)OCc1c(F)cccc1Cl | -1.7% | 5.0% | 2.8% | . | -6.7% | 11.2%
O=C1N/C(=C\c2ccc(O)cc2)C(=O)c2ccccc21 | -17.3% | 1.2µM* | ? | -8.5% | 14.6% | 0.0%
Cc1ccc(C2CCN(C(=O)Nc3ccc(C)c(C)c3)C2)cc1 (centres undefined) | . | 12µM* | . | . | . | .
CCOC(=O)c1sc(Nc2nc3c(OC)cccc3s2)nc1C | ? | 6.75µM* | ? | ? | ? | ?
CCCN1CCN(CCCNC(=O)Cn2nc(-c3ccc(C)cc3)ccc2=O)CC1 | -0.8% | -1.0% | 0.1% | -1.2% | 17.3% | -0.8%
O=C(Nc1ccc(Cc2ccncc2)cc1)C1CCC(N2C(=O)C3C4C=CC(C5CC45)C3C2=O)CC1 (centres undefined) | -3.6% | -1.7% | -34.0% | -66.4% | 8.2µM* | -21.0%
O=C(CC(=O)c1ccccc1)Nc1ccc(Cl)cc1 | ? | 15.1µM* | 13.3% | . | ? | ?
CCc1noc(C)c1C(=O)Nc1nc(-c2ccc(OC)cc2OC)cs1 | -0.3% | 2.6% | 8.7% | . | ? | -9.6%
CCOC(=O)C(Cc1ccccc1)c1ccnc2ncnn12 (centres undefined) | -12.0% | 0.5% | -0.6% | -1.1% | 14.5% | 3.8%
Cc1ncc(CO)c(/C=N/NC(=O)c2cc(Br)ccc2O)c1O | -1.4% | ? | ? | -17.0% | 16.4µM* | 14.9%
SMILES | NPC1 prom act | FLuc counter | ELG1 genotoxic | SMN2 splice up | ELG1 repair inh | Rab9 promoter act
CCC(O)(CC)C(=O)NN(C(=O)CCl)c1ccccc1 | 4.2% | 0.9% | -3.4% | -21.2% | ? | -0.7%
COCC(=O)N(Cc1nc2sc(C)c(C)c2c(=O)[nH]1)C1CCCCC1 | -2.0% | 2.3% | 2.2% | . | 6.1% | -4.0%
COc1cc(NC(=S)N2CCCC(CO)C2)cc(OC)c1 (centres undefined) | -1.5% | ? | 3.3% | 11.0% | 8.8% | 13.0%
CCNC(=O)/C(C#N)=C/c1c(N2CCOCC2)nc2ccccn2c1=O | -2.0% | -2.8% | 2.6% | -5.2% | -0.9% | -2.8%
COC(=O)c1ccc(COc2ccc3c(c2)CCC3)o1 | ? | 16.9µM* | ? | . | ? | ?
Cc1ccc(S(=O)(=O)N2CCC(NC(=O)c3ccccc3)CC2)cc1 | 2.7% | -1.8% | 3.9% | . | ? | -7.4%
NC(=O)c1ccccc1NC(=O)Nc1cccc2ccccc12 | -0.1% | -4.9% | -6.8% | -20.3% | ? | -1.8%
O=c1sc(N2CCN(c3ccc(F)cc3)CC2)nc2ccsc12 | ? | 8.49µM* | ? | ? | ? | ?
O=C(O)c1ccnc(SCC(=O)c2ccccc2)c1 | -0.7% | ? | -0.7% | 9.4% | 7.3% | -1.3%
N#Cc1cc2c(nc1SC1CC(=O)N(c3ccccc3)C1=O)CCC2 (centres undefined) | -11.0% | 10.7µM* | 2.6% | -78.1% | ? | -13.4%
CCCCC(=O)Nc1cnc(NC(=O)c2cccs2)cc1C | 3.16µM* | 19µM* | ? | . | ? | 2µM*
O=C(CSc1nnc2ccccn12)Nc1cccc(-c2nc3ccccc3s2)c1 | 3.55µM* | -19.5% | ? | 14.1µM* | ? | ?
O=C(NCc1ccc(Cl)cc1)c1cc(-c2cccs2)on1 | 1.0% | -1.0% | -2.2% | 14.0% | 0.0% | -1.1%
COC(=O)c1ccccc1NC(=O)c1ccc2c(c1)CC(C)O2 (centres undefined) | 27.8% | 16.9µM* | 4.8% | . | ? | 2.24µM*
COc1ccc(-c2cc(=O)c3cc(O)ccc3o2)cc1 | 1.41µM* | 1.69µM* | 5.8µM* | . | ? | 1.58µM*
CCN(C(=O)Cc1nc(-c2ccc(OC)cc2)no1)c1cccc(Cl)c1 | . | -9.0% | . | . | . | .
Cn1c(CCCOc2ccc(Cl)cc2Cl)nnc1SCC(=O)Nc1cccc(F)c1 | -0.4% | 4.78µM* | 0.3% | -6.1% | ? | 10.7%
O=C(Nc1ccc(Cl)c(Cl)c1)N1CCC(c2ccccc2)C1 (centres undefined) | . | 1.69µM* | . | . | . | .

High-throughput results deposited in PubChem BioAssay by National Center for Advancing Translational Sciences (NCATS).
